Our source for the activity change, negative = inhibition values is PubChem BioAssay AID1259421 (Broad Institute, 2018).

“And” between values parts separate entries of the source, which are not always exact repeats. Equal entries are not always repeated. The campaign covered roughly 6,400 compounds. About 610 (9.5%) were called active. Cut-off read from the data, not from the text of the source: active = activity change below about -70%; inconclusive = no clear call, values can overlap the other calls; inactive = above that. The full list was thinned out, with actives kept by preference. Where a structure was tested more than once in an assay, its records may differ in their call.

The nature of the experiment: T. gondii ME49Luc in HeLa cells, luciferase assay, 72 h, no IFN-y (AID 1259421). The note with it: stronger effect = lower value, concentration not given here.
As for `N#CC(C#N)=Cc1ccc([N+](=O)[O-])c(O)c1`, the activity change, negative = inhibition is -6.99% (inactive).
The value for `O=Cc1cn(Cc2ccc(Cl)cc2)c2ccccc12` was 3.18% (inactive); that for `C=C[C@H]1CN2CC[C@H]1C[C@@H]2[C@H](O)c1ccnc2ccccc12` was -7.58% (inactive).
In the case of `COC[C@H]1OC(=O)c2coc3c2[C@@]1(C)C1=C(C3=O)C2CCC(=O)[C@@]2(C)C[C@H]1OC(C)=O` (stereo partly drawn), the activity change, negative = inhibition is -5.28% (inactive).
Consider `O=C1c2ccccc2C(=O)c2ccccc21`, for which the activity change, negative = inhibition was -6.04% (inactive).
`CC[C@H]1CN2CCC1C[C@@H]2[C@@H](O)c1ccnc2ccc(OC)cc12` (stereo partly drawn): the activity change, negative = inhibition is 14.8% (inactive) and 8.86% (inactive).
Consider `COC[C@@H](NC(C)=O)C(=O)NCc1ccccc1`, for which the activity change, negative = inhibition was -51% (inactive).
The value for `CC1(C)C2CC(=O)[C@]3(C)C(CC[C@@]4(C)[C@H](c5ccoc5)OC(=O)[C@H]5O[C@]543)[C@@]2(C)C(=O)C[C@H]1O` (stereo partly drawn) was -1.25% (inactive).
With `CC(C)(C)OC(=O)c1ncn2c1[C@@H]1CCCN1C(=O)c1c(Br)cccc1-2`, the activity change, negative = inhibition is 6.65% (inactive).
The value for `CC(Cc1ccc(O)cc1)NCC(O)c1cc(O)cc(O)c1` (stereo not drawn) was -70.6% (active) and 10.9% (inactive).
The same measure for `CC(CO)NC(=O)C1C=C2c3cccc4[nH]cc(c34)C[C@H]2N(C)C1` (stereo partly drawn): 15.2% (inactive) and -0.618% (inactive); for `O=C1Nc2ccc(Cl)cc2C(c2ccccc2Cl)=NC1O` (stereo not drawn): 5.64% (inactive).
The value for `CN=C(NS(=O)(=O)c1ccc(Cl)cc1)N1C[C@H](c2ccccc2)C(c2ccc(Cl)cc2)=N1` was 38.2% (inactive); that for `C[C@]1(O)CC[C@H]2[C@@H]3CCC4=CC(=O)CC[C@]4(C)[C@@]3(F)[C@@H](O)C[C@@]21C` was 2.26% (inactive).
As for `O=C1Nc2ccc(Cl)cc2C(c2ccccc2)=NC1O` (stereo not drawn), the activity change, negative = inhibition was 20.6% (inactive).
The same measure for `O=C1CCCC2C3CC(CN12)[C@@H]1CCCCN1C3` (stereo partly drawn): 14.8% (inactive) and -1% (inactive); for `CC(C)=CCCN1CCC(NC(=O)[C@](O)(c2ccccc2)C2CCCC2)CC1`: 1.64% (inactive); for `Cc1ccc2c(c1)Cc1c(C(=O)NC3CCCCC3)nn(-c3ccc(Cl)cc3Cl)c1-2`: -23.4% (inactive) and -2.64% (inactive).
For `CN1C2C[C@H](OC(=O)[C@H](CO)c3ccccc3)C[C@H]1[C@@H](O)C2`, the activity change, negative = inhibition is 4.91% (inactive).
The value for `CC(C)NCC(O)c1ccc(N)c(C#N)c1` (stereo not drawn) was 11.6% (inactive) and -5.38% (inactive); that for `c1ccc(CCCN2CCN(CCOC(c3ccccc3)c3ccccc3)CC2)cc1` was -51.1% (inactive) and -1.58% (inactive).
`CCCCC1(C2CCCC2)Cc2cc(OCCCC(=O)O)c(Cl)c(Cl)c2C1=O` (stereo not drawn): the activity change, negative = inhibition was -6.67% (inactive).
Turning to `CN(C)CCNc1nc2cc(O)ccc2c2c1C(=O)c1ccccc1-2`, the activity change, negative = inhibition is -85.6% (active).
Regarding `CC(=O)[O][Hg][c]1ccccc1`, the activity change, negative = inhibition was -50.7% (inactive).
The same measure for `NC(=O)C[S@@](=O)C(c1ccccc1)c1ccccc1`: 3.02% (inactive).
The same measure for `C[C@]12CC[C@H](OC3OC(O)C(O)C(O)C3O)C=C1CCC1C2CC[C@]2(C)[C@@H](c3ccc(=O)oc3)CC[C@]12O` (stereo partly drawn): -83.9% (active); for `CC(=O)O[C@@H]1C[C@@]2(C)[C@H](c3ccoc3)C[C@H]3O[C@]32[C@]2(C)C(=O)C(=O)C3C(C)(C)C(=O)C=C[C@]3(C)C12` (stereo partly drawn): -89.9% (active); for `O=c1oc2ccccc2c(O)c1Cc1c(O)c2ccccc2oc1=O`: -3.14% (inactive) and 12.5% (inactive).
In the case of `O=C1/C(=C/c2ccccc2)C[C@@]2(O)C3Cc4ccc(O)c5c4[C@@]2(CCN3CC2CC2)[C@H]1O5`, the activity change, negative = inhibition was 1.86% (inactive).
As for `C[C@]12Cc3cn[nH]c3C[C@@H]1CC[C@@H]1[C@@H]2CC[C@@]2(C)[C@H]1CC[C@]2(C)O`, the activity change, negative = inhibition was -3.74% (inactive).
The same measure for `COc1cccc2c1C(=O)c1c(O)c3c(c(O)c1C2=O)C[C@@](O)(C(=O)CO)C[C@@H]3O[C@H]1C[C@H](N2CCO[C@H](OC)C2)[C@H](O)[C@H](C)O1`: -77.1% (active); for `CCCN1CCCC2Cc3[nH]ncc3CC21` (stereo not drawn): 1.31% (inactive); for `NC(=O)CS(=O)C(c1ccccc1)c1ccccc1` (stereo not drawn): -1.56% (inactive).
The value for `C[C@]12CC[C@@H](O)C[C@@H]1CC[C@@H]1[C@@H]2CC[C@]2(C)C(=O)CC[C@@H]12` was 9.11% (inactive); that for `O=C(O)CCCOc1ccc(Cl)cc1Cl` was 9.07% (inactive).
With `CN1C2CCC1CC(OC(=O)c1cc(Cl)cc(Cl)c1)C2` (stereo not drawn), the activity change, negative = inhibition was -1.24% (inactive) and 2.27% (inactive).
Consider `C=C(C)C1Cc2c(ccc3c(=O)c4c(oc23)COc2cc(OC)c(OC)cc2-4)O1` (stereo not drawn), for which the activity change, negative = inhibition was -1.04% (inactive).
The value for `CC(C)(C)NCC(O)COc1cccc2[nH]c(C#N)cc12` (stereo not drawn) was -74.6% (active); that for `O=C(O)CCCCCCNC1c2ccccc2CCc2ccccc21` was 30.7% (inactive); that for `O=C1CC[C@@]2(O)[C@H]3Cc4ccc(O)c5c4C2(CCN3CC2CC2)[C@H]1O5` was -9.85% (inactive).
The same measure for `COC(=O)C[C@@](O)(CCC(C)(C)O)C(=O)O[C@@H]1C(OC)=C[C@]23CCCN2CCc2cc4c(cc2[C@@H]13)OCO4`: -83.3% (active); for `CN1CC[C@@H]2CN3CCc4cccc(c43)[C@@H]2C1`: 3.72% (inactive).
The same measure for `CC1=CC[C@@H]2[C@@H](C1)c1c(O)cc(CC#CCCCNS(C)(=O)=O)cc1OC2(C)C`: 17.8% (inactive).
